Test results published in the supplement of paper PMC12494721.
Counter-ions that a name gives are not always drawn.

Tests used:
Details in all cases: incubation time: 27 h, anaerobic, 37 °C;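 for the amine columns active = adjusted P below 0.05 in both replicates with a change the same way and a mean fold change under 0.8 or over 1.25; inactive = the rest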
[1] = system: Clostridium sporogenes DSM 1664; test: growth (OD595) fold change vs plate DMSO controls (fold change (ratio)); higher = more growth
Procedure, shortened: (§1)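 To obtain OD, 595 nm absorbance readings were blank-subtracted, corrected for compound background using 20 µM compound solutions in water, and multiplied by a calibration factor of 5. They came from 96-well mGAM cultures grown anaerobically for 27 h at 37 °C and shaken before reading. Growth is the fold change relative to the median of plate DMSO controls. Two biological replicates were averaged, and fold changes above 1.5 were set to NA.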

Escherichia coli IAI1 [2] = test: as above
Procedure, shortened: as §1

[3] = system: Klebsiella aerogenes DSM 30053; test: as above
Procedure, shortened: as §1

[4] = system: Klebsiella aerogenes DSM 30053; test: fold change of Histamine concentration vs plate DMSO controls (fold change (ratio)); higher = more amine produced, active = hit call of the paper (significant change in both replicates, either direction)
Procedure, shortened: (§2)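 Anaerobic mGAM cultures of four gut bacterial strains were grown at 37 °C for 27 h in 80 µL wells, starting at OD 0.1 before 1:1 dilution. Compounds were at 20 µM final (sweeteners 50 µM). Whole cultures were extracted with cold acetonitrile/methanol containing 0.1% formic acid and centrifuged. Amines were quantified by LC–triple-quadrupole MS (dynamic MRM) against external calibration curves and drift-corrected within batch. Each value is the fold change versus plate DMSO controls, averaged over 2 biological replicates.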

[5] = system: Clostridium sporogenes DSM 1664; test: fold change of Tryptamine concentration vs plate DMSO controls (fold change (ratio)); higher = more amine produced, active = hit call of the paper (significant change in both replicates, either direction)
Procedure, shortened: as §2

[6] = system: Ruminococcus gnavus DSM 108212; test: as above
Procedure, shortened: as §2

Escherichia coli IAI1 [7] = test: fold change of Putrescine concentration vs plate DMSO controls (fold change (ratio)); higher = more amine produced, active = hit call of the paper (significant change in both replicates, either direction)
Procedure, shortened: as §2

[8] = system: Klebsiella aerogenes DSM 30053; test: as above
Procedure, shortened: as §2

Escherichia coli IAI1 [9] = test: fold change of Cadaverine concentration vs plate DMSO controls (fold change (ratio)); higher = more amine produced, active = hit call of the paper (significant change in both replicates, either direction)
Procedure, shortened: as §2

[10] = system: Klebsiella aerogenes DSM 30053; test: as above
Procedure, shortened: as §2

[11] = system: Ruminococcus gnavus DSM 108212; test: fold change of 2-Phenylethylamine concentration vs plate DMSO controls (fold change (ratio)); higher = more amine produced, active = hit call of the paper (significant change in both replicates, either direction)
Procedure, shortened: as §2

[12] = system: Ruminococcus gnavus DSM 108212; test: growth (OD595) fold change vs plate DMSO controls (fold change (ratio)); higher = more growth
Procedure, shortened: as §1

| SMILES | growth [1] | growth (Escherichia coli IAI1 [2]) | growth [3] | fold change of Histamine concentration [4] | fold change of Tryptamine concentration [5] | fold change of Tryptamine concentration [6] | fold change of Putrescine concentration (Escherichia coli IAI1 [7]) | fold change of Putrescine concentration [8] | fold change of Cadaverine concentration (Escherichia coli IAI1 [9]) | fold change of Cadaverine concentration [10] | fold change of 2-Phenylethylamine concentration [11] | growth [12] |
| --- | --- | --- | --- | --- | --- | --- | --- | --- | --- | --- | --- | --- |
| Nc1nc2[nH]cc(CCc3ccc(C(=O)N[C@@H](CCC(=O)O)C(=O)O)cc3)c2c(=O)[nH]1 [Pemetrexed disodium] (20 µM) | 1.11 | 1.25 | 0.529 | 0.471 (inactive) | 1.04 (inactive) | 0.788 (inactive) | 1.07 (inactive) | 0.577 (inactive) | 0.876 (inactive) | 0.663 (inactive) | 0.811 (inactive) | – |
| CO/N=C(\C(=O)N[C@@H]1C(=O)N2C(C(=O)OC(C)OC(C)=O)=C(COC(N)=O)CS[C@H]12)c1ccco1 (some centres not stated) [Cefuroxime axetil] (20 µM) | 0.673 | 1.18 | 1.1 | 0.905 (inactive) | 1.03 (inactive) | 0.936 (inactive) | 0.933 (inactive) | 1.05 (inactive) | 1.27 (active) | 1.02 (inactive) | 0.94 (inactive) | – |
| NC(=O)c1cc[n+](CC2=C(C(=O)O)N3C(=O)[C@@H](NC(=O)C(c4ccccc4)S(=O)(=O)[O-])[C@H]3SC2)cc1 (some centres not stated) [Cefsulodin Sodium Salt Hydrate] (20 µM) | 0.555 | 1.04 | 1.02 | 1.03 (inactive) | 0.838 (inactive) | 0.779 (inactive) | 1.06 (inactive) | 0.997 (inactive) | 1.1 (inactive) | 0.992 (inactive) | 0.836 (inactive) | – |
| COc1cccc(OC)c1C(=O)N[C@@H]1C(=O)N2[C@@H]1SC(C)(C)[C@@H]2C(=O)O [Methicillin sodium] (20 µM) | 0.569 | 1.14 | 0.978 | 1.05 (inactive) | 0.196 (active) | 0.608 (active) | 1.24 (inactive) | 1 (inactive) | 0.875 (inactive) | 0.969 (inactive) | 0.721 (inactive) | – |
| CO[C@@]1(NC(=O)CSCC#N)C(=O)N2C(C(=O)O)=C(CSc3nnnn3C)CS[C@@H]21 [Cefmetazole sodium salt] (20 µM) | 0 | 0.0115 | 1.16 | 1.12 (inactive) | 0.0521 (active) | 0.978 (inactive) | 0.284 (active) | 1.05 (inactive) | 0.941 (inactive) | 1.03 (inactive) | 1.13 (inactive) | – |
| Cc1cc(N)c2ccccc2[n+]1CCCCCCCCCC[n+]1c(C)cc(N)c2ccccc21 [Dequalinium dichloride] (20 µM) | 0.993 | 0.99 | 1.11 | 0.873 (inactive) | 0.951 (inactive) | 0.896 (inactive) | 0.933 (inactive) | 1 (inactive) | 0.968 (inactive) | 1.01 (inactive) | 0.921 (inactive) | 0.565 |
| C[C@@H](O[C@H]1OCCN(Cc2n[nH]c(=O)[nH]2)[C@H]1c1ccc(F)cc1)c1cc(C(F)(F)F)cc(C(F)(F)F)c1 [Aprepitant] (20 µM) | 1.21 | 0.988 | 1 | 1.02 (inactive) | 0.945 (inactive) | 0.742 (inactive) | 1.03 (inactive) | 1.01 (inactive) | 1.02 (inactive) | 0.993 (inactive) | 0.791 (inactive) | 1.2 |
| N[C@@H](C(=O)N[C@@H]1C(=O)N2C(C(=O)O)=C(Cl)CC[C@H]12)c1ccccc1 [Loracarbef] (20 µM) | 0 | 1.15 | 1.13 | 0.886 (inactive) | 0.0238 (active) | 0.345 (active) | 1.05 (inactive) | 1.04 (inactive) | 1.52 (active) | 1.05 (inactive) | 0.319 (active) | – |
| CN(C)CCOC(=O)C(c1ccccc1)C1(O)CCCC1 (configuration not stated) [Cyclopentolate hydrochloride] (20 µM) | 0.823 | 1.04 | 1.04 | 0.982 (inactive) | 1.01 (inactive) | 1.02 (inactive) | 1.04 (inactive) | 0.987 (inactive) | 0.977 (inactive) | 0.99 (inactive) | 1.05 (inactive) | 0.93 |
| CC(C)(O/N=C(\C(=O)N[C@@H]1C(=O)N2C(C(=O)[O-])=C(C[n+]3ccccc3)CS[C@H]12)c1csc(N)n1)C(=O)O [Ceftazidime pentahydrate] (20 µM) | 0.781 | 0.132 | 0.595 | 1.18 (inactive) | 1.04 (inactive) | 0.877 (inactive) | 2.08 (active) | 0.905 (inactive) | 2.09 (active) | 1.16 (inactive) | 0.865 (inactive) | – |
| NC(=O)c1cc[n+](CC2=C(C(=O)[O-])N3C(=O)[C@@H](NC(=O)[C@@H](c4ccccc4)S(=O)(=O)O)[C@H]3SC2)cc1 [Cefsulodin sodium salt] (20 µM) | 0.613 | 0.995 | 1.02 | 1 (inactive) | 0.876 (inactive) | 0.796 (active) | 0.97 (inactive) | 1.01 (inactive) | 1.07 (inactive) | 1 (inactive) | 0.886 (inactive) | – |
| OC(CCN1CCCCC1)(c1ccccc1)C1CC2C=CC1C2 (configuration not stated) [Biperiden hydrochloride] (20 µM) | 1.01 | 1.01 | 1.17 | 0.911 (inactive) | 0.995 (inactive) | 0.916 (inactive) | 1.04 (inactive) | 0.999 (inactive) | 0.899 (inactive) | 1.01 (inactive) | 0.935 (inactive) | 0.975 |
| NS(=O)(=O)c1cc(C(=O)NN2C[C@@H]3[C@H]4CC[C@H](C4)[C@@H]3C2)ccc1Cl [Tripamide] (20 µM) | 0.981 | 1.01 | 0.978 | 1.01 (inactive) | 1.03 (inactive) | 1.06 (inactive) | 0.995 (inactive) | 0.981 (inactive) | 0.928 (inactive) | 0.998 (inactive) | 1.05 (inactive) | 1.08 |
| CS(=O)(=O)Nc1ccc([N+](=O)[O-])cc1Oc1ccccc1 [Nimesulide] (20 µM) | 1.01 | 0.991 | 1.03 | 1.07 (inactive) | 0.973 (inactive) | 0.972 (inactive) | 1.01 (inactive) | 1.01 (inactive) | 1 (inactive) | 0.991 (inactive) | 0.905 (inactive) | – |
| C/C(=C(\CCOC(=O)c1ccccc1)SS/C(CCOC(=O)c1ccccc1)=C(/C)N(C=O)Cc1cnc(C)nc1N)N(C=O)Cc1cnc(C)nc1N [Bisbentiamine] (20 µM) | 0.925 | 0.985 | 0.994 | 1 (inactive) | 0.975 (inactive) | 0.917 (inactive) | 0.998 (inactive) | 0.999 (inactive) | 1.03 (inactive) | 0.983 (inactive) | 0.855 (inactive) | 1.01 |
| CCCc1nc2c(C)cc(-c3nc4ccccc4n3C)cc2n1Cc1ccc(-c2ccccc2C(=O)O)cc1 [Telmisartan] (20 µM) | 0.962 | 0.99 | 1.02 | 1.02 (inactive) | 0.911 (inactive) | 0.966 (inactive) | 1.04 (inactive) | 1.01 (inactive) | 1.05 (inactive) | 0.996 (inactive) | 1.01 (inactive) | 0.953 |
| Clc1ccc(Nc2nnc(Cc3ccncc3)c3ccccc23)cc1 [Vatalanib] (20 µM) | 1.06 | 1.19 | 1.08 | 0.91 (inactive) | 1.12 (inactive) | 1.02 (inactive) | 1.17 (inactive) | 0.942 (inactive) | 0.945 (inactive) | 1.02 (inactive) | 1.01 (inactive) | – |
| CC1COc2c(N3CCN(C)CC3)c(F)cc3c(=O)c(C(=O)O)cn1c23 (configuration not stated) [Ofloxacin] (20 µM) | 0.0346 | 0.0388 | 0.256 | 0.09 (active) | 0.0354 (active) | 0.997 (inactive) | 0.809 (inactive) | 0.653 (active) | 0.187 (active) | 0.961 (inactive) | 1.06 (inactive) | – |
| CC/C=C(\C(=O)N[C@@H]1C(=O)N2C(C(=O)OCOC(=O)C(C)(C)C)=C(COC(N)=O)CS[C@H]12)c1csc(N)n1 [Cefcapene pivoxil hydrochloride monohydrate] (20 µM) | 0.716 | 0.786 | 1.07 | 0.95 (inactive) | 1.1 (inactive) | 1.02 (inactive) | 0.961 (inactive) | 0.964 (inactive) | 1.06 (inactive) | 1.03 (inactive) | 1.01 (inactive) | – |
| Cc1c(C)c2c(c(C)c1O)CCC(C)(COc1ccc(CC3SC(=O)NC3=O)cc1)O2 (configuration not stated) [Troglitazone] (20 µM) | 1.31 | 0.981 | 1.1 | 0.914 (inactive) | 0.721 (active) | 0.696 (active) | 1.01 (inactive) | 0.995 (inactive) | 1.01 (inactive) | 1.01 (inactive) | 0.777 (active) | – |
| COc1ccc(C(Cl)=C(c2ccc(OC)cc2)c2ccc(OC)cc2)cc1 [Chlorotrianisene] (20 µM) | 1.07 | 0.924 | 0.946 | 0.94 (inactive) | 0.978 (inactive) | 1.06 (inactive) | 1.01 (inactive) | 0.998 (inactive) | 1 (inactive) | 1 (inactive) | 1.07 (inactive) | – |
| CC[N+](C)(CC)CCC[n+]1c(-c2ccccc2)c2cc(N)ccc2c2ccc(N)cc21 [Propidium iodide] (20 µM) | 1.18 | 1.07 | 1.08 | 1.07 (inactive) | 1.07 (inactive) | 1.05 (inactive) | 0.99 (inactive) | 1 (inactive) | 1 (inactive) | 0.999 (inactive) | 1.08 (inactive) | – |
| CCOC(=O)[C@H](CCc1ccccc1)N[C@@H](C)C(=O)N1Cc2ccccc2C[C@H]1C(=O)O [Quinapril hydrochloride] (20 µM) | 1.03 | 1.02 | 0.996 | 1.06 (inactive) | 1.07 (inactive) | 1.03 (inactive) | 1.09 (inactive) | 1.04 (inactive) | 0.999 (inactive) | 1.01 (inactive) | 1.03 (inactive) | 0.99 |
| C[C@@H]1CN(c2c(F)c(N)c3c(=O)c(C(=O)O)cn(C4CC4)c3c2F)C[C@H](C)N1 [Sparfloxacin] (20 µM) | 0.0221 | 0.0499 | 0.286 | 0.286 (active) | 0.0593 (active) | 0.763 (active) | 0.942 (inactive) | 1.16 (inactive) | 0.264 (active) | 0.973 (inactive) | 0.829 (inactive) | – |
